Screening results (PubChem)
Shown is part of a subset that was picked to be rich in hits.
ERp5 inh = ERp5 (human) disulfide isomerase inhibition. 0.05% of 350,000 active. inhibition, % at 9.99 µM. ERp5 insulin aggregation, absorbance 650 nm, 90 min. Q15084;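 active = mean replicate inhibition above about 25%, with every replicate also reaching it, limit read from the data, passing the limit was not always enough; inconclusive = only one of those two criteria met; inactive = neither criterion met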
Target sequence (Q15084 whole entry, looked up): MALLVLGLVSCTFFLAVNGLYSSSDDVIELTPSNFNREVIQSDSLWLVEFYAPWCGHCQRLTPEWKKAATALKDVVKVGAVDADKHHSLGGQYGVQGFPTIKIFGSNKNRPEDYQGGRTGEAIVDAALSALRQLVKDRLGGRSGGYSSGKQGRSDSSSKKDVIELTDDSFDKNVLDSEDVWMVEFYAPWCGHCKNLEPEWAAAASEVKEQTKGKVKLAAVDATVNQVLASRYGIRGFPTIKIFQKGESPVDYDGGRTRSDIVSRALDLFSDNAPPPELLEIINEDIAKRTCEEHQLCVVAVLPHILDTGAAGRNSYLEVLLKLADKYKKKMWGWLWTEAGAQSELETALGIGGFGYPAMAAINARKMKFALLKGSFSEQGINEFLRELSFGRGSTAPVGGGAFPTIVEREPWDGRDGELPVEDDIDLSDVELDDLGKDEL
ARNT-TACC3 inh = disruptors of human ARNT/TACC3 interaction; AlphaScreen His-ARNT PAS-B/GST-TACC3 binding, luminescence; TACC3 fragment carries E629A point mutation; inhibition, % at 9.99 µM; 0.66% of 390,000 active;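 active = mean inhibition of replicates at least 50% and at least half of replicates each reaching 50%; inconclusive = half or more replicates reach 50% but mean below 50%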;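 also: 0% = complete ARNT plus TACC3 wells and 100% = ARNT alone without TACC3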
PDI inh = inhibitors of human protein disulfide isomerase; P07237; PDI insulin aggregation turbidity, A650, 90 min; inhibition, % at 10 µM; 0.052% of 350,000 active; AID 588391;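 active = mean inhibition across replicates of 30% or more, whatever share of single replicates reach that level; inconclusive = mean inhibition below 30% while every single replicate reaches 30%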
CendR NRP1 mod = modulators of CendR peptide binding to human neuropilin-1; AID 602438; inhibition, % at 25 µM; O14786; 0.85% of 360,000 active; FAM-RPARPAR peptide binding to NRP-1, fluorescence polarization;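 active = inhibition or corrected inhibition above about 18%, plus a signal ratio from 0.5 to 1.5, limit read from the data, passing the limit was not always enough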
PglD DTNB = PglD (C. jejuni) enzyme inhibition | purified PglD enzyme, DTNB colorimetric CoA detection | inhibition, % at 12.5 µM | 0.098% of 360,000 active; in the data active = inhibition above about 16%, passing the limit was not always enough; inconclusive = no clear call, values can overlap the other calls
ALR inh = inhibitors of human sulfhydryl oxidase ALR; P55789; inhibition, % (concentration not given with the values); 3.8% of 290,000 active; purified ALR, DTT oxidation, H2O2 HRP-luminol luminescence;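 active = mean replicate inhibition above about 79%, with every replicate also reaching it, limit read from the data; inconclusive = only one of the two criteria met; inactive = mean below limit and not every replicate reaching it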
Active calls of the source: *; ? = inconclusive; . = not tested or not shown.

SMILES	ERp5 inh	ARNT-TACC3 inh	PDI inh	CendR NRP1 mod	PglD DTNB	ALR inh
COc1ccc(N2CCN(c3ccc(N)cc3C#N)CC2)cc1	.	0	1	-3	0	86*
COc1ccc(NC2=C(NCCO)C(=O)c3ccccc3C2=O)cc1	0	60*	5	-4	.	-85
CCn1c(-c2ccc(Cl)cc2)n[nH]c1=S	.	-7	-2	0	4	98*
CCC(=O)N1C[C@@H]2[C@H](c3ccccc31)[C@@H](CO)N2C(=O)Nc1ccccc1	0	-4	.	.	1	.
Cc1ccc(S(=O)(=O)N(C)C[C@@H]2Oc3ccc(NC(=O)NC4CCCCC4)cc3C(=O)N([C@H](C)CO)C[C@@H]2C)cc1	1	4	.	.	0	.
CCC(=O)N1CCC2(CC1)CN(S(=O)(=O)c1ccccc1)[C@H](CO)c1[nH]c3cc(OC)ccc3c12	-3	.	.	.	.	.
COCCCNC(=S)NNC(=S)Nc1ccc(OC)cc1	1	6	2	0	1	38
CCCNC(=O)N1C[C@H](O)COC[C@H]2O[C@@H](CC(=O)O)CC[C@@H]21	5	-9	.	.	0	.
CN(C)CCCn1c2c(c(SCC(=O)Nc3ccc4c(c3)OCO4)nc1=O)CCC2	7	0	13	1	-4	98*
COc1ccc2nc(NC(=O)CSCc3c(C)noc3C)sc2c1	6	0	7	2	.	1
COc1cnc(-c2ccccn2)nc1Oc1cccc(C(F)(F)F)c1	-3	.	6	-4	.	-7
COCC(=O)N1[C@H](CO)[C@@H](c2ccc(-c3cccc(F)c3)cc2)C12CN(C(=O)C1CC1)C2	-3	.	.	.	.	.
COc1cc(NC(=S)N2CCN(CCO)CC2)c(OC)cc1Cl	2	.	-3	5	-5	-60
COc1ccc(NC(=O)N(C)C[C@@H]2Oc3ccc(NS(C)(=O)=O)cc3CC(=O)N([C@H](C)CO)C[C@H]2C)cc1	1	-22	.	.	-1	.
O=C(COC(=O)CSc1ccc([N+](=O)[O-])cc1)NCC1CCCO1 (stereo unspecified)	0	.	-3	15	0	99*
CSCCC(NS(=O)(=O)c1ccccc1F)C(=O)NCC(C)(C)N1CCOCC1 (stereo unspecified)	-7	5	-8	-4	-2	-12
CCCCC(=O)NC(=S)Nc1cc(C(=O)O)ccc1OC	0	-6	-3	1	5	-1
Cc1cc(Br)cn2c(Cc3ccsc3)c(C3CCCCC3)nc12	.	.	.	35*	-1	.
C[C@H]1CN([C@@H](C)CO)C(=O)c2cc(C3=CCCCC3)cnc2O[C@H]1CN(C)C(=O)C1CCOCC1	-2	1	.	.	0	.
CC(=O)Nc1ccc(S(=O)(=O)Nc2ncccn2)cc1	.	-3	4	-3	-1	-3
CCCNC(=O)Nc1ccc2c(c1)C(=O)N(C)C[C@H](OC)[C@@H](C)CN(C(=O)C1CC1)[C@@H](C)CO2	-2	-6	.	.	0	.
Oc1ccc(-c2csc(-c3ccccc3)n2)cc1O	-3	9	-5	7	1	99*
CCCNC(=O)N(C)C[C@H]1Oc2cc(-c3cncnc3)ccc2S(=O)(=O)N([C@H](C)CO)C[C@@H]1C	2	-6	.	.	-3	.
CCOC(=O)n1ccc(C(=O)Nc2ccccc2F)n1	.	31	12	4	-2	96*
CN(C)c1ccc(CC2C(=O)Nc3ccccc32)cc1 (stereo unspecified)	10	0	0	22	.	98*
SMILES	ERp5 inh	ARNT-TACC3 inh	PDI inh	CendR NRP1 mod	PglD DTNB	ALR inh
c1ccc2c(CNc3ccc(CNc4ncn[nH]4)cc3)cccc2c1	.	3	11	32*	-1	3
S=c1[nH]nc(Cc2ccccc2)n1Cc1ccco1	2	0	2	2	-5	89*
Cc1[nH]n(C(N)=S)c(=O)c1N=Nc1ccc([N+](=O)[O-])cc1Cl	-4	11	-6	39*	-4	25
CCOC(=O)c1ccc(S(=O)(=O)N2CC(=O)Nc3ccccc32)cc1	3	.	7	-9	2	99*
CC(Oc1ccc(Cl)cc1)C(=O)NNC(=S)NC(=O)c1ccco1 (stereo unspecified)	3	4	4	16	-3	98*
COC(=O)c1ccc(CNC(=O)CNc2cc(C(F)(F)F)ccc2N2CCOCC2)cc1	.	-7	12	3	.	99*
C[C@H](CO)N1C[C@H](C)[C@H](CN(C)C(=O)C2CC2)Oc2cc(C#C[C@@H](C)O)ccc2S1(=O)=O	-4	-5	.	.	-4	.
NC(=S)N/N=C/c1ccccc1O	3	73*	-3	-6	1	38
Cc1cccc(S(=O)(=O)N2C[C@H](O)COC[C@@H]3O[C@H](CC(=O)Nc4ccc(-c5ccccc5)cc4)CC[C@H]32)c1	-2	-1	.	.	2	.
O=C(Nc1cccc(-c2cn3ccccc3n2)c1)c1ccccc1	1	.	-5	12	.	95*
CCOc1ccc2nc(SCC(=O)N3CCN(C(=O)c4ccco4)CC3)sc2c1	.	.	-28	9	5	-5
CO[C@@H]1CN(C)C(=O)c2ccc(NC(=O)c3ccccc3F)cc2OC[C@H](C)N(C(=O)c2ccccc2F)C[C@H]1C	-1	-3	.	.	2	.
O=C1/C(=C/c2cccnc2)SC(=S)N1c1ccccc1	0	.	-4	0	.	-4
O=C(c1ccc2ccccc2c1)N1CCN(c2ccc(O)cc2)CC1	.	-5	5	2	0	.
O=C(NNc1cccc([N+](=O)[O-])c1)/C(=C\c1cccnc1)NC(=O)c1ccccc1	1	-12	-1	16	4	99*
CCO[C@H]1OC(C(=O)Nc2ccccc2)=C[C@@H](c2coc3ccccc3c2=O)[C@@H]1CCCO	-1	-9	-3	8	-2	.
Cc1cc(NC(=O)c2ccc(S(=O)(=O)Nc3ccccc3)cc2)no1	.	-5	-2	27*	-3	98*
CC(C)NC(=O)Nc1cccc2c1O[C@@H](CN(C)Cc1ccc(Cl)c(Cl)c1)[C@@H](C)CN([C@@H](C)CO)C2=O	0	3	.	.	-8	.
Cc1csc(SCC(=O)Nc2nccs2)n1	2	1	-4	-4	.	-10
O=C(C[n+]1cc(-c2ccccc2)n2c1CCC2)Nc1nc(-c2ccccc2)cs1	.	9	17	-5	6	-10
O=C(CCCc1c[nH]c2ccccc12)N1CCN(c2ccc(N3CCOCC3)nn2)CC1	0	44	8	-15	.	90*
CCOc1ccccc1N1C(=O)CC(Sc2n[nH]c(-c3ccccc3)n2)C1=O (stereo unspecified)	1	-2	1	6	.	99*
CCN(CC)c1ccc(CN2CCC(C(=O)NCc3ccc(C)cc3)CC2)cc1	-5	12	-2	-8	.	82*
CCCS(=O)(=O)N1CCN=C1SCc1cccc2ccccc12	-1	-5	-6	-1	.	99*
CC(C)N(CCCNC(=O)c1ccc(N2CCCC2=O)cc1)Cc1ccccc1	?	2	-2	-7	.	-4
COc1ccc([Si](C)(C)[C@H]2[C@H](CCO)O[C@@]3(C(=O)N4c5c(cc(OC)cc53)C(C)=CC4(C)C)[C@@H]2C)cc1	-1	42	.	.	-3	.
O=C(O)CCn1cc(-c2ccc(Cl)cc2)nc1-c1ccncc1	2	-6	-9	8	-1	77*
